Values joined by “and” are separate entries in the source; they are usually repeats but may differ in a detail not shown here. Equal values may be shown once. About 83,000 compounds went through this panel and 20% of them were active in at least one assay; those are over-represented in the sample as a whole.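 Compound tested at a single concentration for 48 hours in 96-well plates; a percent growth value below 10 was scored as active.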 Active and inactive are the calls of the source.

In this assay the test system is HL-60(TB) leukemia. In words: NCI-60 one-dose screen, 48 h (100 = growth as untreated, 0 = no growth, -100 = all killed). Particulars: 10 µM unless noted.
Take `COC(=O)c1c(C(=O)OC)c2ccc3c4ccccc4ccc3n2c1C(=O)C(C)Br` (stereo not given): the growth was 39% (inactive). The figure for `COc1cccc(-c2nc(Nc3ccc(S(N)(=O)=O)cc3)c3ccccc3n2)c1` is 35% (inactive); for `COc1ccc(/C=N/N=C(\C)c2ccc3c(c2)Nc2ccccc2S3)cc1O` it is 34.2% (inactive); for `COc1ccc(CN2[C@H](C(=O)NCCCCCCC(=O)NO)Cc3c([nH]c4ccccc34)[C@H]2C2CC2)cc1` it is 3.44% (active). With `N#Cc1c(-c2ccc(F)cc2)nc(SCc2ccc([N+](=O)[O-])cc2)nc1N1CCOCC1` the figure was 82.7% (inactive); with `Cn1cc(-c2cc3nc(-c4cn(C)c5ncc(Br)cc45)cc(N)n3n2)c2cc(F)ccc21`, 1.38% (active).

`C=CC(=O)N1CCN(c2ccc3nc4c(nc3c2C(F)(F)F)C(=O)c2ncccc2C4=O)CC1`: the growth was -24.7% (active).

On to `CCOc1ccccc1[C@H]1C(C(=O)c2ccc(Cl)cc2)C2(N[C@@H]1c1ccccc1)C(=O)Nc1ccc(Cl)cc12` (stereo not given in full), for which the growth is 18.2% (inactive).

Regarding `CCCCCCCCc1ccc(S(=O)(=O)Nc2ccc(CC)cc2C(=O)O)cc1`, the growth was 120% (inactive).

Take `COc1ccc2[nH]c(=O)c(CSc3ccccc3Nc3nccc(-c4ccc(Cl)cc4)n3)cc2c1`: the growth is 23.2% (inactive).

In the case of `O=C(NNC(=O)c1ccc(OCc2nc3ccc(Cl)cc3[nH]2)cc1)Nc1ccc(Cl)c(Cl)c1`, the growth was 103% (inactive). Take `Cc1cc(C)cc(Oc2cccc(-c3c(C)nnn3C3CCN(CCN(C)C)CC3)n2)c1`: the growth is -37% (active). The figure for `Cc1cccc(-c2nc(Nc3ccccc3C(=O)O)c3ccccc3n2)c1` is 39.4% (inactive); for `O=C(NNC(=O)c1ccc(OCc2nc3ccc(Cl)cc3[nH]2)cc1)Nc1ccc(Cl)c(C(F)(F)F)c1` it is 74.8% (inactive); for `N#Cc1c(NC(=O)c2ccc(C(F)(F)F)cc2)sc2c1CCC(O)=C2` it is 6.28% (active). With `CCCCCCCOc1ccc(S(=O)(=O)Nc2ccc(C)c(F)c2C(=O)O)cc1` the figure was 89.8% (inactive). The figure for `COc1ccc2nc(Cl)c(-c3cc(-c4ccccc4)nc(=O)[nH]3)cc2c1` is 3.35% (active); for `CC(C)(C)OC(=O)N1CCC2(CC1)Oc1ccccc1[C@H]1CC(c3ccc(Br)cc3)=NN12` it is 64.1% (inactive). Take `CCOc1ccc(Nc2nc3ccccc3nc2Nc2ccc(OCC)cc2)cc1`: the growth is 31.4% (inactive). The figure for `CC[C@]12C=CCN3CC[C@@]4(c5ccc(OC)cc5N(C)[C@H]4[C@@](O)(C(=O)OC)[C@@H]1OC(=O)CCCC[P+](c1ccc(F)cc1)(c1ccc(F)cc1)c1ccc(F)cc1)[C@@H]32` is -32.2% (active); for `COc1ccc2[nH]c(=O)c(CSc3cccc(N)c3)cc2c1` it is 51.3% (inactive).

Take `O=C(N/N=C/c1ccc(B(O)O)o1)c1[nH]c2ccc(Br)cc2c1-c1ccccc1`: the growth is -29.3% (active).

For the molecule `O=C(NN1C(=O)/C(=C/C=C/c2ccc([N+](=O)[O-])o2)SC1=S)c1ccccc1O`, the growth is -0.846% (active). With `O=C(N=Nc1c(O)[nH]c2ccc(Cl)cc12)c1ccc2nc(-c3ccc(Cl)cc3)[nH]c2c1` the figure was 45.2% (inactive); with `COc1ccccc1[C@H]1C(C(=O)c2ccc(Cl)cc2)C2(N[C@@H]1c1ccccc1)C(=O)Nc1ccc(Cl)cc12` (stereo not given in full), -25.1% (active); with `CCCCCCCCc1ccc(C(=O)Nc2ccc(C)c(OP(=O)(O)O)c2)cc1`, 78.4% (inactive). The figure for `O=C(CSc1nnc(-c2ccc(-c3nc4ccccc4[nH]3)cc2)o1)Nc1ccc(Br)cc1` is 43.1% (inactive). With `COc1ccc(C2N(c3ccc(Br)cc3)N=C(C(C)=O)N2[C@H]2[C@H](OC(C)=O)O[C@H](COC(C)=O)[C@@H](OC(C)=O)[C@@H]2OC(C)=O)cc1` (stereo not given in full) the figure was 23.7% (inactive); with `Clc1ccc(-c2ccc(OCCCN3CCN(c4ccncc4)CC3)cc2)cc1`, -13.9% (active). As for `N#Cc1cc(-c2ccnc(Nc3ccc(N4CCN(C5COC5)CC4)cc3)n2)ccc1N1CCCC1`, the growth was 48.1% (inactive). The figure for `Cn1cc(NC(=O)c2cc(NC(=O)c3ccc(C#Cc4ccccc4)cc3)cn2C)cc1C(=O)NCCCN1CCOCC1` is -67% (active). As to `CC[C@]12C=CCN3CC[C@@]4(c5ccc(OC)cc5N(C)[C@H]4[C@@](O)(C(=O)OC)[C@@H]1OC(=O)CCC[P+](c1ccc(OC)cc1)(c1ccc(OC)cc1)c1ccc(OC)cc1)[C@@H]32`, the growth is -39.7% (active). The figure for `O=C(NO)c1ccc(Cn2ccc3c(Nc4ccccc4)ncnc32)cc1` is 0.922% (active); for `CSc1ccc(OCc2nc3ccccc3n2-c2cccc(NS(C)(=O)=O)c2)cc1` it is 115% (inactive) and 105% (inactive). As for `CCCCCCCS(=O)(=O)N1CCCC(C(=O)Nc2nc3ccc(NC(=O)c4ccc(F)c(OC)c4F)cc3s2)C1` (stereo not given), the growth is 66.7% (inactive). With `COC(=O)c1cc(C(=O)C(C)(C)C)n2c3ccccc3c3ccccc3c12` the figure was 90.4% (inactive); with `CCCCOc1ccc(NC(=O)c2sc3nc(C)ccc3c2N)cc1`, 46.8% (inactive); with `COc1cc(-c2cc(-c3cccc(OCC(=O)O)c3)[nH]c(=O)c2C#N)cc(OC)c1OC`, 80.6% (inactive). Turning to `C/C(=N/O)c1ccc(NC(=O)CSc2nnc(-c3ccc(-c4nc5ccc(Cl)cc5[nH]4)cc3)o2)cc1`, the growth was 44% (inactive). The figure for `CN1CCN(/C(=N\c2sc(-c3ccccc3)nc2-c2ccccc2)c2ccccc2)CC1` is 62.9% (inactive).

The values are drawn from PubChem BioAssay (NCI).
